# Test results as given in PubChem BioAssay AID1347426 (Functional Genomics Laboratory (NCATS/FGL), 2020).
# The whole screen tested about 31,000 sequences, of which about 1,400 (4.5%) were called active. Shown is part of a subset that was picked to be rich in actives. Unmarked numbers belong to inactive results.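 Rule for the calls: active = median seed-adjusted z-score above 1 or below -1; inactive = the rest.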
# Experiment: Novel Modifiers of Survival Motor Neuron (SMN) Protein: Gene Identification via Genome-wide siRNA Screen;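 note: luminescence tracks full-length SMN protein made from the SMN2 reporter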
# Settings: HEK293T SMN2-luciferase reporter, siRNA knockdown, 72 h; actives lie on both sides
# From the text: Spinal muscular atrophy (SMA) is the most common neuromuscular autosomal recessive disorder and one of the leading genetic causes of infant death. SMA results from mutations inducing loss of function or deletion in the survival of motor neuron-1 gene (SMN1), leading to deficiency of the survival motor neuron (SMN) protein. Although a second nearly identical gene, SMN2, is retained in humans, its expression primarily produces an aberrantly spliced isoform that is largely unstable and quickly degraded. We performed a genome-wide RNAi screen using a cell-based reporter assay to identify genes and pathways that modulate SMN protein stability. The screen identified over 200 genes that led to the greatest increase or decrease in luciferase expression.
# Using HEK293T cells stably expressing a luciferase reporter that combines the promoter and splicing based cassettes in tandem with the major portion of the native SMN2 cDNA with luciferase, we performed a genome-wide RNAi screen to identify modulators of SMN protein levels. Luciferase is expressed when full-length SMN protein is generated with luminescence signal proportional to SMN protein levels. Our luciferase-based reporter assay was used to screen Ambion Silencer Select Human Druggable Genome siRNA library (10418 genes, 3 unique siRNAs per gene) using lipid-based reverse transfection.
# Briefly, 1 pmol of each siRNA was spotted to a well of a 384-well plate (Corning, Corning, NY) and 20 microL of serum-free DMEM containing […] of Lipofectamine RNAiMax (Life Technologies, Carlsbad, CA) was then added to each well. Transfected cells were maintained at 37 degrees C in 5% CO2 for 72 hours, 20 microL of ONE-Glo Reagent (Promega) was added to wells for luciferase quantification. Raw luminescence reads were normalized to Ambion(R) Silencer(R) Negative Control #2 siRNA, then log10 transformed. A robust statistical measure of median absolute deviation (MAD) to standardize siRNA activities from each screen. Common Seed Analysis was used to help prioritize clean hits as opposed to those appearing to arise from seed based off-target effects. Candidate modulators were defined as the genes having a MAD score greater than 1.0 or less than -1.0.
row,Sequence,median seed-adjusted z-score
1,CCAACAUCGAGUCCCUCAATT against SLC29A3,-0.0626
2,GCAGAAUACCUGUUUCAAATT against TERF1,0.0114
3,AUAGUUGACUAUUCUGAAATT against CCL18,0.169
4,GCAGCAUAUUAUAGACAAATT against ZBTB37,-0.219
5,CAACGUAUCAGAUUGAGAATT against ZNF281,1.19 (active)
6,CUACUUCCGCAACCAGCUATT against UNC119,0.171
7,GAAUUGUACCUACUUCUGUTT against PTPLA,0.291
8,GAGUGAGGACGGAAGAUCATT against APH1A,0.741
9,CAAAUCUGCUCAUCGAAAATT against MID1,-0.294
10,CUGUUUACAUGACCUAUUUTT against MAFG,0
11,CGUGGAAUACUAGAGCAAATT against ACTL6A,1.11 (active)
12,CUAUAAAUGUAAACGAUGUTT against ZNF442,1.06 (active)
13,GGCUUCUACUGGUGUCUGATT against PIGR,-0.35
14,CAGUGUUAGUACUCGAUAATT against EXT2,-0.127
15,GGACAUGAACCUUAACGAATT against DIAPH2,-0.0149
16,CCAUGUACGUCAUCCCAUUTT against PCK1,-0.401
17,CAGUCUACAGCUUCAACAATT against ZNF207,-3.1 (active)
18,AGUACAUCGCGGAUCUGUATT against RCN3,-2.44 (active)
19,GCUUGUUCGGCUACACGAATT against CYP8B1,0
20,CCAAGAUUGUCACUCUGGATT against E2F7,-0.0972
21,ACAUGGUUAUUCCCAGUGATT against AKR1CL2,-0.949
22,GUUACUCACAUUUUCUUUATT against AKR7A3,0.455
23,UCUUAUUUAUUCUACAUCCTT against TNFRSF6B,0.0458
24,GCAAAGCUCUAAAGCCCAATT against TXNDC12,-0.154
25,GAAUAUAUCUAAAUCGCAUTT against RORA,-0.144
26,GCCUUUUACGCAAACAUGUTT against P2RY8,-0.136
27,GGAUACAUUAAGCUAAUAATT against PRMT3,0.00875
28,AGCUCGUACUGUUCCAAUATT against MMP19,0.43

row,Sequence,median seed-adjusted z-score
1,GUUACGACCUGGAAGAUUATT against SPATA5L1,0.252
2,CCUGCCCAAUGUGACCUUUTT against MRC2,-1.34 (active)
3,GCACAGAGGAACGAACUAATT against PSMC5,-1.06 (active)
4,GCCUUAAAAAGCACCAAAATT against ZNF16,0
5,CACUAUUCCCAGAUCUUUATT against SMAD5,-0.701
6,CUCCUAUAAGAAAUCAAUATT against FLVCR1,0.197
7,GACUUGAAGAUGCUAAUCATT against TIPIN,0
8,GCCUGGAUGAAUUCGAUUATT against UBE4A,-0.285
9,GAGUUCCUCUGGUCACUAUTT against TTC18,-1.15 (active)
10,CAAGAACUACAGAUUCGUATT against PPP1R13B,0.0943
11,CCUACUAUGUGAGCAAUGATT against EEF1G,-0.206
12,GCUGUAGCCUUGAUGCCUATT against INMT,0.863
13,GAUUGGUGGUUGGAACAUUTT against ECE2,0.794
14,CCGUGUCUUCAGGAACGAATT against CYB561,0
15,GGUCAGAACAUUCACCGAATT against CFTR,-1.23 (active)
16,GCAUCAACAGUAAUGAGAATT against KRT39,0.161
17,GGAAGACAAUUGCUAAGGUTT against TRO,2.04 (active)
18,CCGGAAUUUUUGACAAGAATT against PTGS2,-0.21
19,GCAUCGCAGUGCUAAACAUTT against DGKA,-1.36 (active)
20,UCCUUUAACUCGACAGUCATT against DRG2,-0.175
21,GCAGCUUCAAGAUCAAUGATT against ANTXR1,-0.0849
22,GAUUCCGUCUAAUCCUAGATT against C5,0.153
23,GUACUGGAGUGAUGAGUUUTT against PARP12,-0.287
24,GCUGUUGACUCACAAUGAUTT against GCLM,0.0509
25,AGCUCCCUGCCUUUAAUAATT against CHPF,0.248
26,GCAGUAUCGAGCUUCCGAATT against ACAD10,-0.269
27,CACUCACUGUUCCUAUCAATT against STAMBPL1,0.13
